The record followed here is PubChem BioAssay (NCI).

The panel holds about 79,000 compounds, 15% with a hit somewhere; the sample as a whole holds those more often. A number with no mark means an inactive call. Calls of active or inactive are those of the source. Cut-off read from the data, not from the text of the source: active = growth inhibition above about 70%; inactive = the rest.

Experiment [1] in a line: NCI Yeast Anticancer Drug Screen. Data for the rad50 strain (AID 155).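 Note: 0% = growth of vehicle-only cultures of the same strain.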 Particulars: S. cerevisiae rad50 strain growth inhibition, stronger effect = higher value. The gist of the method:
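Genetically altered yeast (DNA repair pathway); compound treatment; growth inhibition vs vehicle ctrl.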

The nature of experiment [2]: NCI Yeast Anticancer Drug Screen. Data for the mec2-1 strain (AID 157). Particulars: S. cerevisiae mec2-1 strain, stronger effect = higher value. The gist of the method: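 Compounds were applied to mec2-1 yeast cells. Their growth was then compared with that of vehicle-treated cultures to give growth inhibition.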
Experiment [3] can be described thus: NCI Yeast Anticancer Drug Screen. Data for the sgs1 mgt1 strain (AID 161).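 Note: 0% = growth of cultures given vehicle only.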 To be noted: S. cerevisiae sgs1 mgt1 strain, stronger effect = higher value. Summed up:
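Yeast cells carrying a defined DNA-repair defect were exposed to test compounds. Growth inhibition was measured relative to vehicle-treated controls.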

A short description of experiment [4]: NCI Yeast Anticancer Drug Screen. Data for the cln2 rad14 strain (AID 165).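 Note: 0% = growth equal to vehicle treated cultures.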 To be noted: S. cerevisiae cln2 rad14 strain, stronger effect = higher value. The gist of the method:
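Strain: cln2 rad14 yeast, altered in cell cycle control and DNA damage repair. Read-out: growth inhibition vs vehicle.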

Experiment [5] is described as follows: NCI Yeast Anticancer Drug Screen. Data for the bub3 strain (AID 167). To be noted: S. cerevisiae bub3 mutant strain, stronger effect = higher value. The gist of the method: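 Yeast carrying a defined mutation is treated with each compound, and growth is compared with that of vehicle-exposed cells to give inhibition.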
Experiment [6] in a line: NCI Yeast Anticancer Drug Screen. Data for the mlh1 rad18 strain (AID 175). To be noted: S. cerevisiae mlh1 rad18 strain growth inhibition, stronger effect = higher value. The gist of the method: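 A repair-deficient yeast strain is exposed to test compound, and growth is scored relative to vehicle-treated controls.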
[7] abbreviates: at 5.0 µM (retest, dose inferred, filed as 0.5).
[8] abbreviates: at 50.0 µM (retest, dose inferred, filed as 5.0).

Turning to `CCOC(=O)/C(=C\c1ccc2ccccc2c1)P(=O)(OCC)OCC`, the growth inhibition was -3% in experiment [1] (setting [7]); 59% in experiment [1] (setting [8]); 78.2% (active) in experiment [1] (at 50.0 µM); 3% in experiment [2] (setting [7]); 81% (active) in experiment [2] (setting [8]); 79.5% (active) in experiment [2] (at 50.0 µM). Further, the growth inhibition is 9% in experiment [3] (setting [7]); 66% in experiment [3] (setting [8]); 72% (active) in experiment [3] (at 50.0 µM); 30% in experiment [4] (setting [7]); 69% in experiment [4] (setting [8]); 65.4% in experiment [4] (at 50.0 µM). Further, the growth inhibition in experiment [5] (setting [7]) was 29%; in experiment [5] (setting [8]), 88% (active); in experiment [5] (at 50.0 µM) it was 74% (active); in experiment [6] (setting [7]) it was 17%; in experiment [6] (setting [8]) it was 88% (active); in experiment [6] (at 50.0 µM), 59.3%.

In the case of `Cc1cc(C)c([I+]c2c(C)cc(C)cc2C)c(C)c1`, the growth inhibition was 10% in experiment [1] (setting [7]); 95% (active) in experiment [1] (setting [8]); 57.8% in experiment [1] (at 50.0 µM); 20% in experiment [2] (setting [7]); 97% (active) in experiment [2] (setting [8]); 73.4% (active) in experiment [2] (at 50.0 µM). The growth inhibition in experiment [3] (setting [7]) was 9%; in experiment [3] (setting [8]) it was 95% (active); in experiment [3] (at 50.0 µM), 60.6%; in experiment [4] (setting [7]), 16%; in experiment [4] (setting [8]) it was 97% (active); in experiment [4] (at 50.0 µM), 56.6%. The growth inhibition is 52% in experiment [5] (setting [7]); 98% (active) in experiment [5] (setting [8]); 60% in experiment [5] (at 50.0 µM); 16% in experiment [6] (setting [7]); 72% (active) in experiment [6] (setting [8]); 71% (active) in experiment [6] (at 50.0 µM).

As for `CCNc1nnnn1CC`, the growth inhibition in experiment [1] (setting [7]) was -37%; in experiment [1] (setting [8]), 1%; in experiment [1] (at 50.0 µM), -2.5%; in experiment [2] (setting [7]) it was -2%; in experiment [2] (setting [8]), -2%; in experiment [2] (at 50.0 µM) it was 2.1%. The growth inhibition in experiment [3] (setting [7]) was 0%; in experiment [3] (setting [8]) it was 5%; in experiment [3] (at 50.0 µM) it was -5.35%; in experiment [4] (setting [7]), 2%; in experiment [4] (setting [8]), 4%; in experiment [4] (at 50.0 µM), 12.3%. Moreover, the growth inhibition in experiment [5] (setting [7]) is -1%; in experiment [5] (setting [8]), -2%; in experiment [5] (at 50.0 µM) it was 22.9%; in experiment [6] (setting [7]) it was 6%; in experiment [6] (setting [8]), 18%; in experiment [6] (at 50.0 µM), 2.8%.

In the case of `O=C(CCl)N(c1ccccc1)c1ccccc1`, the growth inhibition in experiment [1] (setting [7]) is 5%; in experiment [1] (setting [8]) it was 59%; in experiment [1] (at 50.0 µM) it was 89.7% (active); in experiment [2] (setting [7]), 3%; in experiment [2] (setting [8]) it was 59%; in experiment [2] (at 50.0 µM) it was 90.2% (active). The growth inhibition in experiment [3] (setting [7]) is 1%; in experiment [3] (setting [8]) it was 54%; in experiment [3] (at 50.0 µM), 91.8% (active); in experiment [4] (setting [7]), 1%; in experiment [4] (setting [8]) it was 39%; in experiment [4] (at 50.0 µM), 68.5%. In addition, the growth inhibition in experiment [5] (setting [7]) is 8%; in experiment [5] (setting [8]), 63%; in experiment [5] (at 50.0 µM) it was 86.5% (active); in experiment [6] (setting [7]), 2%; in experiment [6] (setting [8]), 73% (active); in experiment [6] (at 50.0 µM), 92.8% (active).

`O=C1c2ccccc2C(=O)c2c(O)c(Cl)cc(O)c21`: the growth inhibition in experiment [1] (setting [7]) was 3%; in experiment [1] (setting [8]), 20%; in experiment [1] (at 50.0 µM) it was 15.9%; in experiment [2] (setting [7]) it was 2%; in experiment [2] (setting [8]), 26%; in experiment [2] (at 50.0 µM), 1.3%. The growth inhibition in experiment [3] (setting [7]) is 7%; in experiment [3] (setting [8]), 71% (active); in experiment [3] (at 50.0 µM) it was 38.3%; in experiment [4] (setting [7]), 5%; in experiment [4] (setting [8]) it was 9%; in experiment [4] (at 50.0 µM) it was -55.6%. Besides, the growth inhibition in experiment [5] (setting [7]) was 4%; in experiment [5] (setting [8]), 38%; in experiment [5] (at 50.0 µM), -2.2%; in experiment [6] (setting [7]), 6%; in experiment [6] (setting [8]), 57%; in experiment [6] (at 50.0 µM), 78% (active).

As for `CC(=O)C1Cc2ccccc2C1=O` (stereo not given), the growth inhibition in experiment [1] (setting [7]) was 4%; in experiment [1] (setting [8]), 83% (active); in experiment [1] (at 50.0 µM), -9.4%; in experiment [2] (setting [7]), 3%; in experiment [2] (setting [8]) it was 44%; in experiment [2] (at 50.0 µM) it was 42.2%. Moreover, the growth inhibition was 0% in experiment [3] (setting [7]); 91% (active) in experiment [3] (setting [8]); 41.1% in experiment [3] (at 50.0 µM); 1% in experiment [4] (setting [7]); 50% in experiment [4] (setting [8]); -13.1% in experiment [4] (at 50.0 µM). Further, the growth inhibition was 3% in experiment [5] (setting [7]); 93% (active) in experiment [5] (setting [8]); 9% in experiment [5] (at 50.0 µM); 4% in experiment [6] (setting [7]); 90% (active) in experiment [6] (setting [8]); 71.8% (active) in experiment [6] (at 50.0 µM).

In the case of `NNc1cccc([N+](=O)[O-])c1`, the growth inhibition was 12% in experiment [1] (setting [7]); 68% in experiment [1] (setting [8]); 76.8% (active) in experiment [1] (at 50.0 µM); 0% in experiment [2] (setting [7]); 71% (active) in experiment [2] (setting [8]); 84.2% (active) in experiment [2] (at 50.0 µM). The growth inhibition in experiment [3] (setting [7]) is 10%; in experiment [3] (setting [8]), 50%; in experiment [3] (at 50.0 µM) it was 57.2%; in experiment [4] (setting [7]) it was 24%; in experiment [4] (setting [8]) it was 67%; in experiment [4] (at 50.0 µM), 72.6% (active). Further, the growth inhibition in experiment [5] (setting [7]) was -6%; in experiment [5] (setting [8]), 94% (active); in experiment [5] (at 50.0 µM), 81.8% (active); in experiment [6] (setting [7]), 11%; in experiment [6] (setting [8]), 94% (active); in experiment [6] (at 50.0 µM), 78% (active).

Consider `CCCOC(=O)c1nc(N(CC2CCCCC2)C(=O)NC)sc1/N=C/c1ccccc1`, for which the growth inhibition in experiment [1] (setting [7]) is 67%; in experiment [1] (setting [8]), 86% (active); in experiment [1] (at 50.0 µM), 5.15%; in experiment [2] (setting [7]) it was 62%; in experiment [2] (setting [8]), 90% (active); in experiment [2] (at 50.0 µM), -18.9%. Further, the growth inhibition in experiment [3] (setting [7]) was 45%; in experiment [3] (setting [8]), 91% (active); in experiment [3] (at 50.0 µM), 4.25%; in experiment [4] (setting [7]) it was 68%; in experiment [4] (setting [8]), 88% (active); in experiment [4] (at 50.0 µM), 37.9%. The growth inhibition in experiment [5] (setting [7]) was 77% (active); in experiment [5] (setting [8]), 92% (active); in experiment [5] (at 50.0 µM), 10.8%; in experiment [6] (setting [7]), 73% (active); in experiment [6] (setting [8]), 92% (active); in experiment [6] (at 50.0 µM), -10.2%.

For `Cc1ccc(N2C(=O)C=CC2=O)cc1`, the growth inhibition was 95% (active) in experiment [1] (setting [7]); 99% (active) in experiment [1] (setting [8]); 99.3% (active) in experiment [1] (at 50.0 µM); 99% (active) in experiment [2] (setting [7]); 99% (active) in experiment [2] (setting [8]); 99.5% (active) in experiment [2] (at 50.0 µM). The growth inhibition in experiment [3] (setting [7]) was 89% (active); in experiment [3] (setting [8]), 99% (active); in experiment [3] (at 50.0 µM), 99.7% (active); in experiment [4] (setting [7]), 92% (active); in experiment [4] (setting [8]), 100% (active); in experiment [4] (at 50.0 µM) it was 99.5% (active). The growth inhibition in experiment [5] (setting [7]) was 99% (active); in experiment [5] (setting [8]), 99% (active); in experiment [5] (at 50.0 µM), 98.9% (active); in experiment [6] (setting [7]), 82% (active); in experiment [6] (setting [8]), 100% (active); in experiment [6] (at 50.0 µM) it was 99.2% (active).

Turning to `CCCCCCCCCCCCSC(=N)N`, the growth inhibition in experiment [1] (setting [7]) is 86% (active); in experiment [1] (setting [8]), 98% (active); in experiment [1] (at 50.0 µM) it was 51.3%; in experiment [2] (setting [7]), 21%; in experiment [2] (setting [8]), 99% (active); in experiment [2] (at 50.0 µM), 99% (active). Besides, the growth inhibition is 84% (active) in experiment [3] (setting [7]); 98% (active) in experiment [3] (setting [8]); 46.5% in experiment [3] (at 50.0 µM); 20% in experiment [4] (setting [7]); 98% (active) in experiment [4] (setting [8]); 97.2% (active) in experiment [4] (at 50.0 µM). For the same compound, the growth inhibition is 72% (active) in experiment [5] (setting [7]); 95% (active) in experiment [5] (setting [8]); 98.7% (active) in experiment [5] (at 50.0 µM); 49% in experiment [6] (setting [7]); 99% (active) in experiment [6] (setting [8]); 64.2% in experiment [6] (at 50.0 µM).
